This passage reports outcome and AC50 results from PubChem BioAssay (EPA / NIEHS).

Molecules are shown by their SMILES. Values joined by “and” are separate entries in the source; they are usually repeats but may differ in a detail not shown here. Equal entries are not always repeated. Records with an inconclusive call do not appear. Some compounds were tested as several samples or in several runs, with calls that do not always agree. Active and inactive are the calls of the source. The calls were made as follows: active = hit-call score of the fitted dose curve at least 0.9, where 1 is the maximum; inconclusive = response in the unintended direction; inactive = score below 0.9.

One may read the AC50 as the midpoint of the concentration-response curve, whichever way the signal moves.

Test system in one assay: not listed separately
Put plainly: TOX21_p53_BLA_p5_viability: Viability Assessment in the Tox21 HCT-116 p53 Agonism Beta-lactamase Assay, Phase 5 (AID 2283600). The method, boiled down: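 After the 460/530 nm beta-lactamase measurement, the wells received an ATP-detection luciferase reagent; signal was read 30 min later at RT. Compound treatment lasted 16 h on cells pre-incubated 5 h post-seeding.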
Take `CCOc1ccc(N)c([N+](=O)[O-])c1`: the compound was called inactive. The same measure, in the same setting: for `CCCCCCCCCCCCCCCCCC#N` the value was “inactive”; for `OCCNCc1ccccc1`, “inactive”; for `CC(=O)C=CC1C(C)=CCC(C)C1(C)C` (stereo not given), “inactive”. Still for that read-out and setting: as for `O=C1CCCCCCCCCCC(=O)OCCO1`, the entry is “inactive”. As for `O=C(Nc1ccccc1SSc1ccccc1NC(=O)c1ccccc1)c1ccccc1`, the call was inactive. Regarding `CCC(CC)C(=O)O`, the compound was called inactive. On the same count and under the same terms, as for `C=C(C)c1cccc(C(C)(C)N=C=O)c1`, the entry is “inactive”; as for `CC(C)c1ccc(C#N)cc1`, “inactive”. As to `CCCCCCCCCCOC(C)=O`, the result was inactive. On the same count and under the same terms, as for `C1=Cc2ccccc2C1`, the entry is “inactive”; as for `NC(=O)NNC(N)=O`, “inactive”.

On to `Cc1cc(C)c(C)cc1C`, for which the result was inactive. On the same count and under the same terms, for `O=C1CCCC(=O)O1` the value was “inactive”; for `Cc1ccc(C(C)(C)C)cc1`, “inactive”; for `COc1ccc([C@@H]2CC(=O)c3c(O)cc(O[C@@H]4O[C@H](CO[C@@H]5O[C@@H](C)[C@H](O)[C@@H](O)[C@H]5O)[C@@H](O)[C@H](O)[C@H]4O)cc3O2)cc1OC`, “inactive”. Same read-out and setting: as for `CNC(=S)NN`, the entry is “inactive”; as for `Cc1ccccc1C`, “inactive”; as for `CCC(=O)Oc1ccc(/C(CC)=C(\CC)c2ccc(OC(=O)CC)cc2)cc1`, “inactive”.

In the next assay the target is Cellular tumor antigen p53 (Homo sapiens) (UniProt P04637). Kind of assay: TOX21_p53_BLA_p4_ratio: Tox21 HCT-116 p53 Agonism Beta-lactamase Assay, Ratio, Phase 4 (AID 2283601). An outline of the steps: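 HCT116 cells carrying an inducible beta-lactamase reporter were plated at 4000 cells/well, rested 5 h, then exposed to compounds in DMSO (217-fold dilution) for 16 h at 37C. CCF4-AM substrate was loaded 2 h at room temperature; 460/530 nm emission ratio scored gain-of-signal versus DMSO.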
Sequence of Cellular tumor antigen p53 (Homo sapiens) (P04637 whole entry, looked up): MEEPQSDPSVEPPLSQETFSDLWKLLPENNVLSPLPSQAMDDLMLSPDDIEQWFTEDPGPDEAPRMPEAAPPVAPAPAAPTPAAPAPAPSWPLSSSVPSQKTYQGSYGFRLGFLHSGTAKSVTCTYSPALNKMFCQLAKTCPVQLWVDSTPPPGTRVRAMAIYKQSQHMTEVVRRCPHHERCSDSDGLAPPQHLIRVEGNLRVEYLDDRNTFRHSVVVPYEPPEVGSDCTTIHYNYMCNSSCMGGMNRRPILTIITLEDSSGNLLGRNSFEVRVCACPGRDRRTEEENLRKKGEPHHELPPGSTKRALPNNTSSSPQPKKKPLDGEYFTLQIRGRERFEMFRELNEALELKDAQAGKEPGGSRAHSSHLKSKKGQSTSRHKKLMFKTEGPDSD
With `C=C(C)[C@@H]1CCC2=CCC[C@@H](C)[C@]2(C)C1`, the result was inactive. The same measure, in the same setting: as for `CCCCCCOC(=O)C(C)CC` (stereo not given), the entry is “inactive”. Still for that read-out and setting: as for `C=CC(C)(CCC=C(C)C)OC(=O)C(C)C` (stereo not given), the entry is “inactive”; as for `Cc1cc(C)c(C(=O)O)c(C)c1`, “inactive”; as for `CC(=O)C=CC1C(C)=CCC(C)C1(C)C` (stereo not given), “inactive”. Still for that read-out and setting: as for `O=C1CCCCCCCCCCC(=O)OCCO1`, the entry is “inactive”; as for `Cc1cnc(NC(=O)C2=C(O)c3ccccc3S(=O)(=O)N2C)s1`, “inactive”. Consider `O=C(Nc1ccccc1SSc1ccccc1NC(=O)c1ccccc1)c1ccccc1`, for which the AC50 was 65.5 µM (active) and 56.9 µM (active). As to `CC(=O)OCC(C)OC(C)=O` (stereo not given), the result was inactive. `O=C(c1ccc(O)cc1)c1ccc(O)cc1O`: the AC50 was 72.9 µM (active) and the outcome was inactive.

Turning to `CC1(C)S[C@@H]2[C@H](NC(=O)COc3ccccc3)C(=O)N2[C@H]1C(=O)O`, the result was inactive. `C=C(C)c1cccc(C(C)(C)N=C=O)c1`: the outcome was inactive. Turning to `CC(C)c1ccc(C#N)cc1`, the outcome was inactive. Still for that read-out and setting: for `CCCCCCCCCCOC(C)=O` the value was “inactive”; for `COC(=O)c1sccc1S(N)(=O)=O`, “inactive”; for `NNC(=O)c1cccc(C(=O)NN)c1`, “inactive”. On the same count and under the same terms, for `Cc1cc(C)c(C)cc1C` the value was “inactive”; for `OC1OCCOC1O` (stereo not given), “inactive”. On the same count and under the same terms, as for `O=C1CCCC(=O)O1`, the entry is “inactive”. For `Cc1ccc(C(C)(C)C)cc1`, the outcome was inactive. Still for that read-out and setting: for `Cc1cc(C)c(C)c(O)c1` the value was “inactive”; for `CNC(=S)NN`, “inactive”; for `CCN(CC#N)c1cccc(C)c1`, “inactive”.

Consider `Cc1ccccc1C`, for which the outcome was inactive. Still for that read-out and setting: as for `CCC(=O)Oc1ccc(/C(CC)=C(\CC)c2ccc(OC(=O)CC)cc2)cc1`, the entry is “inactive”.
